An excerpt weighted towards active compounds, which were near 0.53% of everything screened.
BRCT PPI red: qHTS Assay for Inhibitors of BRCT-Phosphoprotein Interaction (Red Fluorophore); BRCT-phosphopeptide binding, red fluorescence polarization; Potency, µM (highest dose often 76.9 µM), most hits filed as inhibitors; hit rate 0.03% among 75,000
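Fluorescence polarization: 100 nM His-tagged BRCA1 BRCT with 100 nM TAMRA-labelled phospho-BACH1 decapeptide, phosphate buffer pH 7.3 with 150 mM NaCl, DTT, 0.01% Tween 20; 12 min RT. Binding inhibition seen as FP decrease.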
Hsp90 Hop PPI: qHTS Assay for Disrupters of an Hsp90 Co-Chaperone Interaction; Hsp90 C-terminal peptide / TPR2A (Hop) interaction, human; AlphaScreen TPR2A-His6 binding biotin-Hsp90 C-terminal peptide; Potency, µM (doses to about 57 µM); hit rate 0.44% among 71,000; active = well fitted curve in either direction with a large enough effect; inconclusive = small, poorly fitted or top-dose-only effect, or another doubt
TsaE inh: qHTS Assay for Inhibitors of YjeE; tRNA threonylcarbamoyladenosine biosynthesis protein TsaE (Escherichia coli (strain …; purified YjeE enzyme, qHTS inhibition assay; Potency, µM; hit rate 0.05% among 71,000; AID 605, 2007
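Purified YjeE (10 uM) with BODIPY Texas Red-labeled ADP probe (2 uM); compounds pin-transferred, 15 min at room temperature. Binding inhibition read as decreased fluorescence polarization; ADP titration as control.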
BRCT PPI green: qHTS Assay for Inhibitors of BRCT-Phosphoprotein Interaction (Green Fluorophore) | Breast cancer type 1 susceptibility protein (Homo sapiens), P38398 | BRCA1 BRCT-phosphopeptide binding, green fluorescence polarization | Potency, µM (top dose mostly 76.9 µM), usual class: inhibitors | hit rate 0.05% among 75,000
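Fluorescence polarization: His-tagged BRCT (~35 kDa BRCA1 C-terminus, 250 nM) bound to 100 nM fluorescein-labeled phosphorylated 10-aa BACH1 peptide, pH 7.3 phosphate buffer with DTT and Tween 20. Compounds incubated 12 min at room temperature; inhibition read as lowered polarization.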
Pol III holo inh: qHTS Assay for Inhibitors of DNA Polymerase III Holoenzyme System | hit rate 0.25% among 71,000 | AID 603, 2007 | reconstituted DNA polymerase III holoenzyme replication, biochemical | Potency, µM (doses to about 57.1 µM)
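Reconstituted *E. coli* holoenzyme (0.35 nM Pol III, 1 nM beta, 154 nM SSB, 2 nM primase) was preincubated with compound for 15 min at RT. Synthesis on 1.4 nM ssM13Gori ran 35 min, then was stopped with PicoGreen/EDTA and read as dsDNA fluorescence.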
Hsp90 TPR2A CRC: Confirmation Concentration-Response Assay and Counterscreen for Disrupters of an Hsp90 Co-Chaperone Interaction; shares compounds with Hsp90 Hop PPI; AlphaScreen TPR2A-His6 / biotin-Hsp90 peptide binding; activity, negative = inhibition, % at 40 µM or 46 µM, hits read low; hit rate 100% among 45; AID 632, 2007;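 active = compound lowering the Hsp90 and TPR2A binding signal, whether or not the linker counterscreen also flagged it as an artifact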
Large screens that a line does not name were inactive (follow-up assays come after a bar, where shown); ! = not confirmed by another sample; [ ] = dose if it differs, or a comment. Unless noted, calls follow the shape of the dose curve; as a rule, active = well fitted curve in the direction sought with a large enough effect; inconclusive = small, poorly fitted or top-dose-only effect, or another doubt; inactive = no such curve, though single readings can be large; an effect the other way counts as inactive or inconclusive.

CC[C@H](C)C(=O)O[C@@H]1CCC=C2C=C[C@H](C)[C@@H](CC[C@H]3C[C@@H](O)CC(=O)O3)[C@H]21	none (no result: BRCT PPI red, BRCT PPI green)
O=C(O)c1ccc(N[C@H](c2ccccc2)c2ccc3cccnc3c2O)cc1	none
CN1CCN(c2ncc3nc(-c4cccs4)c(=O)n(Cc4cccs4)c3n2)CC1	Hsp90 Hop PPI inconclusive
CC(=O)O[C@@H]1CC[C@]2(C)[C@H]3CC[C@]4(C)[C@H](C[C@H]5CCCC[C@@]54C(C)=O)[C@@H]3CC(=O)[C@@]2(O)C1	none (no result: BRCT PPI red, BRCT PPI green)
O=c1c(-c2ccc(Cl)cc2)nc2cnc(N3CCNCC3)nc2n1Cc1cccs1	Pol III holo inh 25µM
O=S(=O)(Nc1cccc2ncccc12)c1cccs1	Hsp90 Hop PPI 16µM | Hsp90 TPR2A CRC -100[alpha-screen platform artifact]
Cc1cccc(Nc2nc(-c3ccccn3)cs2)n1	none
CN(C)c1ccc2nc3ccc(=[N+](C)C)cc-3sc2c1	Hsp90 Hop PPI inconclusive, Pol III holo inh 32µM
Cc1nc2ccc(N)cc2s1	none
CC1=CC(C#N)(C#N)C(C#N)(C#N)C(c2ccccc2)N1 (configuration not stated)	Hsp90 Hop PPI 3.2µM, TsaE inh 50µM
O=C1c2cccc(O)c2C(=O)c2c(O[C@@H]3O[C@H](CO)[C@@H](O)[C@H](O)[C@@H]3O)cccc21	none
COc1ccc(-c2cc(C(=O)N/N=C/c3ccc(OC)c(OC)c3)[nH]n2)cc1	none (no result: Hsp90 Hop PPI, TsaE inh, Pol III holo inh)
Cc1ccc(NC(=O)CCCCCC2NC(=O)NC2C)cc1 (configuration not stated)	Hsp90 Hop PPI 0.013µM | Hsp90 TPR2A CRC -99[alpha-screen platform artifact]
Cn1cccc1C(=O)Nc1nc(-c2ccccn2)cs1	Hsp90 Hop PPI 6.3µM | Hsp90 TPR2A CRC -100[alpha-screen platform artifact]
CCCCOCCOCCOCc1cc2c(cc1CCC)OCO2	none
CCN(c1cccc(C)c1)S(=O)(=O)c1ccc(O)c(C(=O)O)c1	none (no result: Hsp90 Hop PPI, TsaE inh, Pol III holo inh)
CCCCOc1ccc(-c2nnn(C(C)(C)C(=O)OC)n2)cc1	Hsp90 Hop PPI 25.1µM
Clc1nc(NCCc2ccccc2)c2ncn(-c3ccccc3)c2n1	none (no result: BRCT PPI red, BRCT PPI green)
CCCOC(=O)CN1C(=O)c2ccc(C(=O)OCCC)cc2C1=O	none
CC(C)(C)c1ccccc1NC(=O)c1cccnc1	Pol III holo inh 32µM
O=C(O)c1cc(O)c2c(c1)[C@H]([C@H]1c3cc(C(=O)O)cc(O)c3C(=O)c3c(O[C@@H]4OC(CO)C(O)C(O)C4O)cccc31)c1cccc(O[C@@H]3OC(CO)C(O)C(O)C3O)c1C2=O (some centres not stated)	BRCT PPI red 6.31µM (no result: Hsp90 Hop PPI, TsaE inh, Pol III holo inh)
COc1cc(OC)cc([C@H](CNc2ncnc3c2ncn3[C@@H]2O[C@@H](CO)[C@H](O)[C@@H]2O)c2ccccc2C)c1	none (no result: BRCT PPI red, BRCT PPI green)
CN(C)CCCO[C@H]1[C@H]([C@H](O)CO)O[C@H]2OC(C)(C)O[C@@H]21	none
COc1ccc2noc3c2c1C(=O)c1ccccc1-3	Hsp90 Hop PPI inconclusive, BRCT PPI green 3.16µM
CN1CCN([C@@H]2Cc3ccccc3Sc3ccc(Cl)cc32)CC1	none
CCC(C)NC(=O)c1ccccc1C(=O)NC(C)CC (configuration not stated)	none
CCN(CC)C(=O)c1sc2nc(-c3ccncc3)[nH]c(=O)c2c1C	none
Cc1cc(O)c2c(c1)C(=O)c1cc(O)cc(O)c1C2=O	Hsp90 Hop PPI 5µM!
COc1ccc(-c2cc(C(=O)N/N=C\c3cc(OC)c(OC)c(OC)c3)[nH]n2)cc1	none (no result: Hsp90 Hop PPI, TsaE inh, Pol III holo inh)
COC1=C(OC)C(=O)c2ccccc2C1=O	none
CO/N=C(/C(=O)NC1C(=O)N2C(C(=O)O)=C(CSc3nc(=O)c(O)nn3C)CSC12)c1csc(N)n1 (configuration not stated)	none (no result: Hsp90 Hop PPI, TsaE inh, Pol III holo inh)
CC(C)[C@@H](OCc1ccccc1)[C@H](C)/C=N\OC[C@@H](O)COCc1ccco1	none (no result: Hsp90 Hop PPI, TsaE inh, Pol III holo inh)
CCCCNC(=O)CSc1nc2ccccc2c(=O)n1C1CCCC1	none | Hsp90 TPR2A CRC -100[alpha-screen platform artifact]
CC(C)C(=O)NC(c1ccco1)c1ccc2cccnc2c1O (configuration not stated)	Hsp90 Hop PPI 10µM
CCN(CC)C(=O)c1sc2nc(-c3ccccn3)[nH]c(=O)c2c1C	Hsp90 Hop PPI 7.9µM | Hsp90 TPR2A CRC -99[alpha-screen platform artifact]
O=C(Nc1nc(-c2ccccn2)cs1)c1ccc(Cl)s1	Hsp90 Hop PPI 7.94µM
COc1ccc(COC(=O)N/N=C2/C[C@@H](O)[C@@H](O)[C@@H]3[C@@H]4C(=O)N(C(C)(C)C)C(=O)[C@H]4CC[C@@H]23)cc1	none (no result: Hsp90 Hop PPI, TsaE inh, Pol III holo inh)
Cn1c(=O)[nH]c2nnc(-c3ccccc3)nc2c1=O	none (no result: BRCT PPI red, Hsp90 Hop PPI, TsaE inh, BRCT PPI green, Pol III holo inh) | Hsp90 TPR2A CRC inactive
Nc1ccc(-c2ccc(Nc3cc(S(=O)(=O)O)c(N)c4c3C(=O)c3ccccc3C4=O)cc2)c(S(=O)(=O)O)c1	none
COc1ccc(C(NC(C)=O)c2ccc3cccnc3c2O)c(OC)c1 (configuration not stated)	Hsp90 Hop PPI 15.8µM
Brc1ccc(-c2nn3c(-c4ccccn4)nnc3s2)o1	Hsp90 Hop PPI 7.9µM, Pol III holo inh inconclusive | Hsp90 TPR2A CRC -99[alpha-screen platform artifact]
O=C(CN1C(=O)CCC1=O)Nc1nc(-c2ccccn2)cs1	Hsp90 Hop PPI 2.5µM | Hsp90 TPR2A CRC -100[alpha-screen platform artifact]
